FLuc inh = inhibitors of firefly (Photinus pyralis) luciferase; Potency, µM (doses to about 115 µM), actives largely listed as inhibitors; actives 2.5% (n = 76,000); purified P. pyralis luciferase, luminescence, biochemical; AID 1347043; P08659; note: nearly all actives have a fitted effect of over 65% in size
Target sequence (P08659 whole entry, looked up): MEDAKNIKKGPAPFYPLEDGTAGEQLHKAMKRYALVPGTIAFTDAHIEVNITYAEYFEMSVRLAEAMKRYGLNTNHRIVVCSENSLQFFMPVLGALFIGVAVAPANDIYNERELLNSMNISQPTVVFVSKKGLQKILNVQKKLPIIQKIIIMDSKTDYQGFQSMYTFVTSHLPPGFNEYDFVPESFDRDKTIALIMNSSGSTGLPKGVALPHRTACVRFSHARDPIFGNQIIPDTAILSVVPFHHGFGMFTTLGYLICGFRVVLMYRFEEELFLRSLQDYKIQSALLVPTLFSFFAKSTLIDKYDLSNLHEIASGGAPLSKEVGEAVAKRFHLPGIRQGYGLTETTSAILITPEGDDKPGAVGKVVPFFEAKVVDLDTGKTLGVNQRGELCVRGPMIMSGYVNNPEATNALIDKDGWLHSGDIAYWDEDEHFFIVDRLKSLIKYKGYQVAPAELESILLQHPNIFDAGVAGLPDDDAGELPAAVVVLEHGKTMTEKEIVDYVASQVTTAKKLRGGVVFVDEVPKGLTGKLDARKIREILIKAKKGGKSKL
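Biochemical qHTS: compound (6-point titration) added to 10uM D-luciferin plus 10uM ATP in Tris acetate pH 7.5 buffer with Mg, Tween-20 and BSA, then purified enzyme at 10nM; light output imaged.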
HEK cytotox = cytotoxic compounds in HEK 293 cells | HEK 293 viability, ATP luminescence (CellTiter-Glo), 48-72 h | Potency, µM (highest dose often 115 µM), inactives show top-dose activity change, negative = cytotoxicity, actives largely listed as inhibitors | actives 6.6% (n = 94,000) | AID 1345083; note: nearly all actives have a fitted effect of over 60% in size
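250 HEK 293 cells/well; compound by pintool; incubated 48 or 72 hr at 37 degree Celsius; CellTiter-Glo added, 10 min RT, luminescence imaged.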
NPR1 antag = blocks ANP-stimulated signaling of human Npr1 receptor; HEK293 hNpr1 GloSensor cGMP, ANP-stimulated luminescence; Potency, µM (highest dose often 46.3 µM), for the others: at the highest dose activity change, negative = inhibition, most hits filed as inhibitors; actives 1.6% (n = 76,000); calls by dose curve; note: nearly all actives have a fitted effect of over 60% in size
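Compound pre-incubated 30 min at room temperature on GloSensor-loaded HEK293 cells stably carrying hNpr1 and the pGS-40F cGMP biosensor. Stimulation uses hNppA at 0.1 nM final; luminescence is taken at baseline and 20 min post-agonist.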
3T3 cytotox = cytotoxic compounds in NIH 3T3 cells; NIH 3T3 viability, CellTiter-Glo ATP luminescence, 48-72 h; Potency, µM (titrated, usually from 96.7 µM), for the others: at the highest dose activity change, negative = cytotoxicity, actives largely listed as inhibitors; actives 4.3% (n = 94,000); AID 1345082; note: nearly all actives have a fitted effect of over 55% in size
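Luminescent ATP readout (CellTiter-Glo, 10 min RT) after 48 or 72 hr compound exposure of NIH 3T3 cells seeded at 400 cells/well in 1536-well format; quantitative HTS.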
* = called active by the depositor; i = inactive; ? = inconclusive; nt = no result shown; [ ] = dose if it differs, or a comment. Sampled rows, rich in hits. Any-hit rate of the full collection: about 11%. Unless noted, calls come from the whole dose curve; as a rule, active = well fitted curve in the direction sought with a large enough effect; inconclusive = small, poorly fitted or top-dose-only effect, or another doubt; inactive = no such curve, though single readings can be large; an effect the other way counts as inactive or inconclusive. % is set by controls: 0 for no effect and ±100 for the full control effect; potency is the fitted concentration of half-maximal effect.

SMILES | FLuc inh | HEK cytotox | NPR1 antag | 3T3 cytotox
O=C(O)c1ccc(CN2CCOC[C@H]2c2ncc(-c3ccc(F)cc3)[nH]2)cc1 | i | -9%[172 µM] | 4%[70.6 µM] | ?
COc1ccccc1-c1cccc(C(=O)N2CCN([S+](=O)([O-])c3ccccc3)CC2)c1 | nt | 32µM* | nt | ?
CCC(=O)N1CCc2c(C(=O)Nc3ccc(N4CCOCC4)cc3)cccc21 | i | -10% | -7% | -12%
Cc1cnccc1-c1ccc(NC(=O)NC2CC2)cc1 | ? | 2% | 2% | -6%
O=[S+]1([O-])NCC2(CCN(Cc3cccc4ccccc34)C2)Nc2ccccc21 (stereo unspecified) | i | ? | 3% | ?
COc1ccc(NC(=O)c2ccc(Cn3ccn4nc5c(c4c3=O)CCCC5)cc2)cc1OC | i | ? | -4% | ?
Cc1ccc(Nc2ccnc(N3CCCC3C(=O)N3CCC(C#N)CC3)n2)cc1 (stereo unspecified) | nt | ? | nt | -12%
O=[S+]([O-])(Nc1cccnc1)c1ccc2c(c1)OCCN(Cc1ccncc1F)C2 | i | -18%[172 µM] | 0%[70.6 µM] | 35µM*
COc1ccc(/C=C/CN2CCC(CCC(=O)Nc3ccccc3Cl)CC2)cc1 | i | ? | 1% | 79µM*
COc1ccc(-c2[nH]nc3ncc(C(=O)N4C[C@@H](C)O[C@@H](C)C4)nc23)c(C)c1 | i | ? | 8%[70.6 µM] | ?
Cc1ncccc1C(=O)N1CC(Oc2ccccc2-c2nc(-c3ccccc3)no2)C1 | 40µM* | ? | -4% | ?
COc1ccccc1-c1nnc2ccc(C(=O)NCc3ccccn3)cn12 | nt | 1% | nt | i
O=C(Nc1ccc(Cl)cc1)N1Cc2[nH]cnc2C[C@H]1c1nc(-c2ccc(OC(F)(F)F)cc2)no1 | i | 20µM* | ? | 25µM*
CCNC(=O)C12CCCC=C1N(C1CCCC1)C(=O)CC2 (stereo unspecified) | 40µM* | 4% | -6% | -13%
OCC1CN(C2CCC2)CC12CCN(Cc1cc(F)ccc1F)CC2 (stereo unspecified) | i | 40µM* | -5% | ?
CC(C)(C)C(=O)N1CCC(c2nn(-c3ccccc3)c(=O)[nH]2)CC1 | 50µM* | ? | 0%[70.6 µM] | -10%[138 µM]
COc1ccc(CNC(=O)[C@@H]2Cc3cn(Cc4cccnc4)c4cccc(c34)[C@H](CC(C)C)N2)cc1 | i | 35µM* | -12% | ?
C=CCS(=O)(=O)N1CCCC(CCc2cccc(OC)c2)C1 (stereo unspecified) | i | ? | -1% | -29%
CS(=O)(=O)c1ccc(O[C@H]2COCCN(Cc3ccc(-c4ccccc4)cc3)C2)cc1 | i | 25µM* | ? | ?
CC(=O)c1cc(CN2CCCCC(N)C2)cs1 (stereo unspecified) | i | i | -1% | -2%
CCN1c2cc(C(=O)Nc3cccc(C)c3)ccc2C(=O)N2CCCCC21 (stereo unspecified) | i | 32µM* | -2% | 35µM*
O=C(O)CCCC(=O)N1Cc2ccccc2CC2(CCCN(CCc3ccccc3)C2)C1 (stereo unspecified) | nt | -8% | nt | ?
O=C(CCc1ccc(-c2cccs2)o1)NC[C@@H]1C[C@H](F)CN1 | i | ? | -9% | -17%
CC1=C[C@@H](CN2CCN(c3ccccn3)CC2)[C@H](C(C)C)C[C@H]1Cc1nnc(-c2cncn2C)o1 | i | 32µM* | -2% | ?
Cn1ncc2c(C(=O)Nc3cccc(C(F)(F)F)c3)cc(-c3ccccc3C(F)(F)F)nc21 | nt | 22µM* | nt | 28µM*
SMILES | FLuc inh | HEK cytotox | NPR1 antag | 3T3 cytotox
CCOCC(=O)N1CCCC(c2nc(CCOCc3ccccc3)no2)C1 (stereo unspecified) | nt | 2% | nt | -27%
Cc1ccccc1N1CCN(C(=O)c2ccc(Cn3ccn4nc5c(c4c3=O)CCCC5)cc2)CC1 | i | 20µM* | -28% | ?
CCN(C(=O)Cn1cccc1-c1nc(-c2ccc(OC)c(F)c2)no1)c1cccc(C)c1 | i | ? | -19% | ?
COc1ccc(-c2ccc(C(=O)N(C)c3ccccc3)cc2)nn1 | nt | 22µM* | nt | 13µM*
CCOCCCNC(=O)CNC(=O)c1ccc(-c2cnc3ccccc3c2)cc1 | nt | -3% | nt | -34%
COc1ccc(Cc2nnc3ccc(C(=O)NCc4ccc5c(c4)OCO5)cn23)cc1 | nt | i | nt | -8%
COc1ccc(NC(=O)N2C[C@@H]3C[C@H](C2)c2ccc(NC(=O)COc4ccccc4)c(=O)n2C3)cc1 | ? | -23% | 1% | -27%
O=C(NC1CCN(Cc2cccc(-c3ccc(F)c(F)c3)c2)CC1)c1ccc(Cl)nc1 | nt | ? | nt | 25µM*

Screening data deposited in PubChem BioAssay by National Center for Advancing Translational Sciences (NCATS).
